Calls of active or inactive are those of the source.
test system: not listed separately; assay: S. cerevisiae growth modulation with rapamycin, primary screen, strain BY4716, OD600, 96 h (AID 1091); settings: higher = more signal, called active from +8 up or from −8 down; note: test concentration not given here

SMILES | z-score
C=C(CCCC)/C(=C/C[C@H](OC(C)=O)c1ccc(CO)o1)c1cc(C(=O)OC)ccc1OC | -0.194 (inactive)
COc1ccc([Si](C)(C)[C@@H]2[C@@H](CC(=O)N3Cc4ccccc4C[C@H]3CO)O[C@]3(C(=O)N(Cc4cccc(N5C(=O)COc6ccccc65)c4)c4ccccc43)[C@H]2C)cc1 | 3.67 (inactive)
C=C(C)[C@@H]1CC=C(C(O)C2C=CC3C(=O)N(Cc4ccccc4)C(=O)C3N2n2cnnc2)CC1 (some centres not stated) | 0.112 (inactive)
C=C(C(=O)CC[C@@H](OC(C)=O)c1ccc(OCCO)cc1)C(C)C | -0.423 (inactive)
COc1ccc(C(=O)Nc2cccc(CN3C(=O)[C@@]4(O[C@@H](CC(=O)N5Cc6ccccc6C[C@H]5CO)[C@H]([Si](C)(C)c5ccc(OC)cc5)[C@H]4C)c4ccccc43)c2)cc1 | 1.22 (inactive)
CC[C@@H]1C=C(C(=O)O)[C@H](c2ccc(C(C)C)cc2)N1S(=O)(=O)c1ccc(C)cc1 | -1.07 (inactive)
[N-]=[N+]=NCc1ccccc1C[C@]1(C(=O)NCC(O)CO)COC(c2ccc(OCCCO)cc2)=N1 (some centres not stated) | 0.113 (inactive)
[N-]=[N+]=Nc1ccccc1[C@@H]1OC(c2ccc(OCCCO)cc2)=N[C@]1(CCS(=O)(=O)c1ccccc1)C(=O)N1CCCCC1 | 2.83 (inactive)
O=C1OCCC/C=C\[C@H]2OC34C=CCN(Cn5nnc6ccccc65)C(=O)[C@H]3N(CCCO)C(=O)[C@@H]4C12 (some centres not stated) | -0.264 (inactive)
C=CCC(OC(C)=O)[C@@H]1[C@@H](N(Cc2cc3ccccc3o2)C(=O)c2cccc3ccccc23)c2cc(OCCCO)ccc2N1C(=O)Cc1ccc(OC)cc1 (some centres not stated) | 0.351 (inactive)
Cc1ccc(N2C(=O)c3ccccc3[C@@H](C(=O)NCC(C)C)[C@@H]2c2ccc(CO)cc2)nc1 | -0.456 (inactive)
COCCOC(=O)N1C(=O)[C@@]2(c3ccccc31)[C@H](c1ccc(O)cc1)N1[C@H](c3ccccc3)[C@H](c3ccccc3)OC(=O)[C@H]1[C@@H]2C(N)=O | 0.549 (inactive)
CN(C)CCCC[C@@H]1NC(=O)[C@@H]2C[C@H](C(=O)NCCCCCN)[C@H](c3ccc(O)cc3)N2C1=O | 0.213 (inactive)
COCCOC(=O)N1C(=O)[C@@]2(c3cc(C#CCCO)ccc31)[C@H](C(=O)NC[C@H](O)c1ccccc1)[C@H]1C(=O)O[C@H](c3ccccc3)[C@H](c3ccccc3)N1[C@@H]2c1ccc(OCCO)cc1 | 4.47 (inactive)
O=C1C2C=CC(C(O)C3CC=CCC3)N(n3cnnc3)C2C(=O)N1Cc1ccccc1 (configuration not stated) | 0.0633 (inactive)
CC(C)C(O)C1C=CC2C(=O)N(C)C(=O)C2N1N1CCCCC1 (configuration not stated) | -0.199 (inactive)
COC(=O)[C@@]1(Cc2ccc(F)cc2)[C@H]2c3cc(C(=O)N4CCCC4)n(CCc4ccc(OC)c(Br)c4)c3C[C@H]2CN1C(=O)c1ccccc1 | 2.31 (inactive)
COCCOC(=O)N1C(=O)[C@@]2(c3cc(C#CC4=CCCCC4)ccc31)[C@H](C(=O)N1CCN(c3ncccn3)CC1)[C@H]1C(=O)O[C@H](c3ccccc3)[C@H](c3ccccc3)N1[C@@H]2c1ccc(OCCO)cc1 | 3.23 (inactive)
O=C1OCC=C[C@H]2OC34C=CCN(CCN5CCOCC5)C(=O)[C@H]3N(CCCCCCO)C(=O)[C@@H]4[C@@H]12 (some centres not stated) | -0.918 (inactive)
NC(=O)[C@]1(Cc2ccccc2)N=C(c2ccc(OCCCO)cc2)O[C@@H]1c1ccccc1 | -0.314 (inactive)
COc1ccccc1CN1C(=O)c2ccccc2[C@](Cc2ccccc2I)(C(=O)NCc2ccccc2)[C@@H]1c1ccc(CO)cc1 | -0.694 (inactive)
CCCCN1CC=CC23O[C@@H]4C=CCCOC(=O)C4[C@H]2C(=O)N(CCCO)[C@@H]3C1=O (some centres not stated) | -0.497 (inactive)
CC(C)NC(=O)[C@@]1(c2ccc([N+](=O)[O-])cc2)CC(=O)N(C(C)C)[C@@H]1c1ccc(CO)cc1 | -0.692 (inactive)
O=C1NC(=O)C2C1C=CC(C(O)c1cccs1)N2Nc1ccccn1 (configuration not stated) | 0.206 (inactive)
CN(C)CCCCNC(=O)[C@@H]1C[C@@H]2C(=O)N[C@@H](CCCCN)C(=O)N2[C@@H]1c1cccc(OCCO)c1 | -0.363 (inactive)
C=CC[C@]1(C(=O)O)N=C(c2ccc(OCCCO)cc2)O[C@H]1c1ccccc1CN=[N+]=[N-] | 0.602 (inactive)

target: Torsin-1A-interacting protein 2 (Homo sapiens) (UniProt Q8NFQ8); assay: LULL1 binders on small-molecule microarray, primary screen, cell lysate, human LULL1 lysate, 635/667 nm fluorescence (AID 1092); settings: hLULL1 lysate binding, 635 nm fluorescence, higher = more signal;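 note: probe is lysate of COS7 cells overexpressing human LULL1; score merges per-feature 667 nm fluorescence with signal-to-noise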
Sequence (Q8NFQ8 whole entry, looked up): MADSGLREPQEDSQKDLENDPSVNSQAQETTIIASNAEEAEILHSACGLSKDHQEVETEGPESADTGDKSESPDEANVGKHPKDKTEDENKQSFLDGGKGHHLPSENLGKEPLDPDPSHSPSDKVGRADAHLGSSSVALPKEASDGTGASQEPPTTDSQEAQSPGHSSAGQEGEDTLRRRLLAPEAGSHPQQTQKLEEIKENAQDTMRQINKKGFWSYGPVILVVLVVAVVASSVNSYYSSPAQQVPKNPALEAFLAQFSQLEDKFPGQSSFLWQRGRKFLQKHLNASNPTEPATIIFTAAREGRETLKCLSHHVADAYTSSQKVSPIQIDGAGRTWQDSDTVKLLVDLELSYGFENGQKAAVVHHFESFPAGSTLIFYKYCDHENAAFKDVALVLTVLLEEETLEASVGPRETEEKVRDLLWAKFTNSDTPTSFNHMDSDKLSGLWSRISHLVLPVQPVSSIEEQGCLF

SMILES | composite z-score
CCCCC(=O)N(Cc1ccccc1F)[C@@H]1CC(C(=O)NCCO)=C[C@H](Oc2c(I)cc(CO)cc2OC)[C@H]1O | 1.83
COc1ccc([Si](C)(C)[C@H]2[C@H](CCO)O[C@@]3(C(=O)N(Cc4cccc(N5C(=O)c6cccc7cccc5c67)c4)c4ccccc43)[C@@H]2C)cc1 | 2.1
CC(C)C(CO)N1C(=O)[C@@H]2[C@H]3C(=O)OCC=C[C@H]3OC23C=CCN(c2ccc4ccccc4c2)C(=O)[C@@H]13 (some centres not stated) | 0.607
CCOC(=O)C[C@H]1[C@H](OC(=O)c2ccccc2-c2ccccc2)[C@@H](NC(=O)c2ccc(-c3ccccc3)cc2)c2cc(OCCCO)ccc2N1C(=O)c1ccccc1 | 1.99
CN(C)CCCC[C@@H]1NC(=O)[C@@H]2C[C@H](C(=O)NCCCCCCN)[C@H](c3ccc(O)cc3)N2C1=O | 2.52
CN1C(=O)C2C(C1=O)C1C=C(c3ccc(CO)cc3)C2C(C2CC2)N1Cc1sc2ccccc2c1Cl (configuration not stated) | 3.33
O=C1C2C=CC(C(O)c3ccc(B(O)O)cc3)N(Nc3ccc([N+](=O)[O-])cc3)C2C(=O)N1c1ccccc1 (configuration not stated) | 2.54
CCCNC(=O)[C@@]1(C)c2ccccc2C(=O)N(Cc2ccc(OC(F)(F)F)cc2)[C@H]1c1ccc(CO)cc1 | -0.416
[N-]=[N+]=NCc1ccccc1[C@H]1OC(c2ccc(OCCCO)cc2)=N[C@@]1(Cc1ccccc1)C(=O)O | 2.81
CCCC[C@@H]1C[C@H]1[C@@H](NC(=O)c1ccccc1)c1ccc(-c2ccccc2)cc1 | 2.3
C=C(CCCC)/C(=C/C[C@H](OC(C)=O)c1ccc(CO)o1)c1cc(C(=O)OC)ccc1OC | 1.8
COc1ccc([Si](C)(C)[C@@H]2[C@@H](CC(=O)N3Cc4ccccc4C[C@H]3CO)O[C@]3(C(=O)N(Cc4cccc(N5C(=O)COc6ccccc65)c4)c4ccccc43)[C@H]2C)cc1 | 1.25
C=C(C)[C@@H]1CC=C(C(O)C2C=CC3C(=O)N(Cc4ccccc4)C(=O)C3N2n2cnnc2)CC1 (some centres not stated) | 1.3
C=C(C(=O)CC[C@@H](OC(C)=O)c1ccc(OCCO)cc1)C(C)C | 1.45
COc1ccc(C(=O)Nc2cccc(CN3C(=O)[C@@]4(O[C@@H](CC(=O)N5Cc6ccccc6C[C@H]5CO)[C@H]([Si](C)(C)c5ccc(OC)cc5)[C@H]4C)c4ccccc43)c2)cc1 | 1.71
CC[C@@H]1C=C(C(=O)O)[C@H](c2ccc(C(C)C)cc2)N1S(=O)(=O)c1ccc(C)cc1 | 3.03
[N-]=[N+]=NCc1ccccc1C[C@]1(C(=O)NCC(O)CO)COC(c2ccc(OCCCO)cc2)=N1 (some centres not stated) | 2.54
[N-]=[N+]=Nc1ccccc1[C@@H]1OC(c2ccc(OCCCO)cc2)=N[C@]1(CCS(=O)(=O)c1ccccc1)C(=O)N1CCCCC1 | 2.83

SMILES | composite z-score
O=C1OCCC/C=C\[C@H]2OC34C=CCN(Cn5nnc6ccccc65)C(=O)[C@H]3N(CCCO)C(=O)[C@@H]4C12 (some centres not stated) | 3.64
C=CCC(OC(C)=O)[C@@H]1[C@@H](N(Cc2cc3ccccc3o2)C(=O)c2cccc3ccccc23)c2cc(OCCCO)ccc2N1C(=O)Cc1ccc(OC)cc1 (some centres not stated) | 1.33
Cc1ccc(N2C(=O)c3ccccc3[C@@H](C(=O)NCC(C)C)[C@@H]2c2ccc(CO)cc2)nc1 | 2.32
COCCOC(=O)N1C(=O)[C@@]2(c3ccccc31)[C@H](c1ccc(O)cc1)N1[C@H](c3ccccc3)[C@H](c3ccccc3)OC(=O)[C@H]1[C@@H]2C(N)=O | 2.35
CN(C)CCCC[C@@H]1NC(=O)[C@@H]2C[C@H](C(=O)NCCCCCN)[C@H](c3ccc(O)cc3)N2C1=O | 2.6
COCCOC(=O)N1C(=O)[C@@]2(c3cc(C#CCCO)ccc31)[C@H](C(=O)NC[C@H](O)c1ccccc1)[C@H]1C(=O)O[C@H](c3ccccc3)[C@H](c3ccccc3)N1[C@@H]2c1ccc(OCCO)cc1 | 3.11
O=C1C2C=CC(C(O)C3CC=CCC3)N(n3cnnc3)C2C(=O)N1Cc1ccccc1 (configuration not stated) | 1.09
CC(C)C(O)C1C=CC2C(=O)N(C)C(=O)C2N1N1CCCCC1 (configuration not stated) | 3.58
COC(=O)[C@@]1(Cc2ccc(F)cc2)[C@H]2c3cc(C(=O)N4CCCC4)n(CCc4ccc(OC)c(Br)c4)c3C[C@H]2CN1C(=O)c1ccccc1 | 3.52
COCCOC(=O)N1C(=O)[C@@]2(c3cc(C#CC4=CCCCC4)ccc31)[C@H](C(=O)N1CCN(c3ncccn3)CC1)[C@H]1C(=O)O[C@H](c3ccccc3)[C@H](c3ccccc3)N1[C@@H]2c1ccc(OCCO)cc1 | 2.02
O=C1OCC=C[C@H]2OC34C=CCN(CCN5CCOCC5)C(=O)[C@H]3N(CCCCCCO)C(=O)[C@@H]4[C@@H]12 (some centres not stated) | 2.87
NC(=O)[C@]1(Cc2ccccc2)N=C(c2ccc(OCCCO)cc2)O[C@@H]1c1ccccc1 | 3.54
COc1ccccc1CN1C(=O)c2ccccc2[C@](Cc2ccccc2I)(C(=O)NCc2ccccc2)[C@@H]1c1ccc(CO)cc1 | 2.22
CCCCN1CC=CC23O[C@@H]4C=CCCOC(=O)C4[C@H]2C(=O)N(CCCO)[C@@H]3C1=O (some centres not stated) | -0.748
CC(C)NC(=O)[C@@]1(c2ccc([N+](=O)[O-])cc2)CC(=O)N(C(C)C)[C@@H]1c1ccc(CO)cc1 | 2.61
O=C1NC(=O)C2C1C=CC(C(O)c1cccs1)N2Nc1ccccn1 (configuration not stated) | 1.12
CN(C)CCCCNC(=O)[C@@H]1C[C@@H]2C(=O)N[C@@H](CCCCN)C(=O)N2[C@@H]1c1cccc(OCCO)c1 | 3.58
C=CC[C@]1(C(=O)O)N=C(c2ccc(OCCCO)cc2)O[C@H]1c1ccccc1CN=[N+]=[N-] | 1.55

Source: PubChem BioAssay
